# Bioassay records from PubChem BioAssay.
# Shown are actives, neighbours in structure and some others; about 19% of the full set was active somewhere.
# HepG2 viability – counter-screen for TGF-b inhibitors: cytotoxicity in HepG2 cells; HepG2 CAGA-GFP viability, ATP luminescence, 18 h; Potency, µM (top dose mostly 46.1 µM), without a hit: top-dose activity change, negative = cytotoxicity, actives largely listed as cytotoxic; 0.76% of 410,000 active; AID 588856; also: potency is read from the fitted curve at half-maximal effect
#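 CellTiter-Glo luminescence gave cytotoxicity after 18 hours at 37 degrees C. The cells were HepG2 CAGA-GFP in 1% FBS DMEM, stimulated with 500 pg/mL TGF-beta after compound addition. %Activity was normalised to no-cell wells (complete cell-killing) and DMSO (no toxicity), and curves were fitted and classified.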
# IL1B secr inh – blocks inflammasome-driven IL-1 beta release | THP-1 LPS/ATP IL-1B secretion, AlphaLISA, 16 h; stronger effect = lower value | activity change, % at 57.5 µM | 4.7% of 360,000 active | AID 743279; in the data active = activity change below about -50%; inconclusive = mostly about -30% to -49%; also: % is scaled to controls: 0 for no effect and ±100 for the full control effect
#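 THP-1 cells pretreated 1 hr with compounds (up to 57.5 uM final), then stimulated with LPS (250 ng/mL final) plus ATP (1.25 mM final); secreted IL-1B measured by AlphaLISA after 16 hr, decreased signal indicating inhibition.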
# DT40 TDP1 CPT – growth inhibition of DT40 Tdp1-/-;hTDP1 cells with camptothecin (screen for TDP1 inhibitors); chicken DT40 Tdp1-/-;hTDP1 cells + 20 nM CPT, ATP luminescence, 48 h; Potency, µM (top dose mostly 46.2 µM), inactives show top-dose activity change, negative = growth inhibition, most hits filed as inhibitors; 12% of 420,000 active; also: potency is read from the fitted curve at half-maximal effect; % is scaled to controls: 0 for no effect and ±100 for the full control effect; nearly all actives have a fitted effect of over 55% in size
#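 Chicken DT40 Tdp1-/- cells complemented with human TDP1, 400 cells/well, exposed to compounds plus 20 nM camptothecin for at least 48 h at 37 C; viability read as ATP content by CellTiter-Glo luminescence.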
# TDP1 cell noCPT – qHTS for Inhibitors of human tyrosyl-DNA phosphodiesterase 1 (TDP1): qHTS in cells in absence of CPT. DT40 Tdp1-/- hTDP1 cells, no CPT, ATP luminescence, 48 h. Potency, µM (doses to about 46.2 µM), for inactives: at the highest dose activity change, negative = growth inhibition, most hits filed as inhibitors. 15% of 420,000 active. AID 686978, 2013; also: potency is read from the fitted curve at half-maximal effect; % is scaled to controls: 0 for no effect and ±100 for the full control effect; nearly all actives have a fitted effect of over 55% in size
#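 Camptothecin absent (DMSO only). Human TDP1-complemented DT40 knockout cells, 400 cells/well, 37 °C for minimum 48 hr; ATP measured via CellTiter-Glo, 30 min dark incubation, luminescence.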
# ASM inhibitor – inhibitors of human secretory acid sphingomyelinase; P17405; placental ASM, HMU-PC fluorogenic substrate, 60 min; Potency, µM (titrated, usually from 57.5 µM), for the others: top-dose activity change, negative = inhibition, most hits filed as inhibitors; 0.006% of 340,000 active; also: potency is read from the fitted curve at half-maximal effect
# Target sequence (P17405 47-631 limits assumed): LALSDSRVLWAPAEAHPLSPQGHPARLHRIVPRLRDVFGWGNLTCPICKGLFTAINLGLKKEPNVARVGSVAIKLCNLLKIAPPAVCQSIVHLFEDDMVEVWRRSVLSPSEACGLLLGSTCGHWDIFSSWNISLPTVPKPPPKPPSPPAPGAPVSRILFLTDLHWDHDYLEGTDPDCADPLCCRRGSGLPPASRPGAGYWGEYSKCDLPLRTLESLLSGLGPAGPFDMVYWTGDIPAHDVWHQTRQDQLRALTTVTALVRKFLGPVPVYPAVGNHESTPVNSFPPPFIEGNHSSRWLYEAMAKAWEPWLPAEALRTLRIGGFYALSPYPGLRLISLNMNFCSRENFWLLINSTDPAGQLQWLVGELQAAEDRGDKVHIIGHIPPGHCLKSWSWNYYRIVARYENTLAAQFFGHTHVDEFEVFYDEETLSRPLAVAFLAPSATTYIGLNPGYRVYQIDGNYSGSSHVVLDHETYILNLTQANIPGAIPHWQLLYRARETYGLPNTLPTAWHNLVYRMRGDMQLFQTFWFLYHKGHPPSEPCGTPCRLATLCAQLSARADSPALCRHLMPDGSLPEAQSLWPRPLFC
#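 Human placenta-derived ASM enzyme was preincubated with compound for 10 minutes at room temperature, then given fluorogenic substrate HMU-PC0 (9 uM final) for 60 minutes at 37 °C; a pH 10 stop preceded fluorescence reading at Ex 386/Em 447 nm.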
# TGFb inhibitor – TGF-b pathway inhibition; Potency, µM (titrated, usually from 46.1 µM), inactives show at the top dose activity, negative = inhibition, usual class: inhibitors; HepG2 CAGA-GFP TGF-b/SMAD3 reporter, GFP fluorescence, 18 h; TGF-beta stimulated, 500 pg/mL final; 1.2% of 410,000 active; AID 588855; also: potency is read from the fitted curve at half-maximal effect; % is scaled to controls: 0 for no effect and ±100 for the full control effect; nearly all actives have a fitted effect of over 65% in size
#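 Inhibition of TGF-beta-driven CAGA-GFP reporter expression in HEPG2 cells is measured by cellular GFP fluorescence after 18 h stimulation with 500 pg/mL recombinant TGF-beta in 1% FBS medium at 37 degrees C.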
# Starred values were filed as active, the others as inactive; ? = inconclusive; · = no result shown. Unless noted, calls follow the shape of the dose curve; as a rule, active = well fitted curve in the direction sought with a large enough effect; inconclusive = small, poorly fitted or top-dose-only effect, or another doubt; inactive = no such curve, though single readings can be large; an effect the other way counts as inactive or inconclusive.
SMILES,HepG2 viability,IL1B secr inh,DT40 TDP1 CPT,TDP1 cell noCPT,ASM inhibitor,TGFb inhibitor
Cn1cc(C[C@H](NC(=O)OC(C)(C)C)C(=O)N[C@H](CO)Cc2ccccc2)c2ccccc21,4%,-12,-27%,-29%,1%,2%
CN(C)S(=O)(=O)c1ccc(N2CCCC2)c(C(=O)Nc2nc3ccc(F)cc3s2)c1,10%,-51*,-21%,-30%,-7%,?
CCCN1CCC(=O)N([C@H](CN=[N+]=[N-])Cc2ccccc2)CC1,-1%,-2,-20%,?,8%,-7%
COc1ccc(CN2CCN(CCc3ccccc3)C(CCO)C2)c(Cl)c1OC (stereo not given),-7%,25,?,?,-3%,-1%
CCOC(=O)C1=CCN(S(=O)(=O)c2ccccc2Cl)C1c1cccc(Cl)c1 (stereo not given),7%,75,?,?,·,-15%
Cc1ccc(-c2nc(C=Nc3ccc(O)cc3)c(O)o2)cc1,-19%,-86*,7.3µM*,10µM*,16%,-3%
CC1CCc2c(sc(NC(=O)c3cc4nc(-c5ccc(Cl)cc5)cc(C(F)(F)F)n4n3)c2C#N)C1 (stereo not given),14%,·,-19%,-29%,·,-8%
CC(=O)Nc1ccc(NC(=O)C2(C)Cc3c(-c4cccc(C(N)=O)c4)ccnc3O2)cc1 (stereo not given),-1%,7,9%,-9%,·,18%
CCCC(=O)Nc1ccc(NC(=S)NC(=O)c2cccs2)cc1,-1%,-15,-15%,-9%,1%,1%
CC1(C)NC(=O)N(CC(=O)OCC(=O)Nc2c(Br)cc([N+](=O)[O-])cc2Br)C1=O,-1%,53,-16%,16%,2%,1%
C=CCOc1ccc2c(c1)C(=NO)c1cc(OCC=C)ccc1-2,-37%,?,?,23µM*,14%,?
CC(=O)c1ccc(N2CCN(c3ncnc4c3cnn4C)CC2)cc1,1%,·,?,8.2µM*,·,-9%
Brc1cnc(OCc2ccccc2)nc1OCc1ccccc1,0%,-3,-2%,?,-5%,-7%
COc1ccccc1NS(=O)(=O)c1cccc(NC(=O)c2[nH]c(C)c(C(C)=O)c2C)c1,-26%,-2,?,16µM*,?,?
COc1cc(Nc2ncc3c(n2)CCN(Cc2cc(F)cc(F)c2)C3)cc(OC)c1,-37%,·,4.6µM*,3.7µM*,·,-27%
COc1ccc(Br)cc1CN(C)C(=O)c1ccc2c(c1)NC(=O)C(C)S2 (stereo not given),9%,37,18%,0%,-4%,-7%
Cc1ccc(C2Oc3ccccc3C3=C2C(c2cccs2)n2ncnc2N3)cc1 (stereo not given),-24%,22,?,?,175%,0%
COc1cc(C(=O)N/N=C/c2ccsc2C)cc(OC)c1OC,-3%,56,1.2µM*,0.65µM*,-2%,-2%
Cc1cc(C)c(NC(=O)c2nc3ccccc3nc2N2CCCCC2)c(C)c1,2%,·,?,26µM*,·,4%
C/C(=N/Nc1nc(C)c(C)s1)c1cccc([N+](=O)[O-])c1,-10%,22,15µM*,23µM*,-8%,?
O=C1Nc2cc(C(=O)NCCCN3CCOCC3)ccc2S/C1=C/c1ccccc1F,-26%,-25,?,?,-12%,-5%
Cc1ccc(-n2nnnc2SCC(=O)c2cc(C)n(CC3CCCO3)c2C)cc1 (stereo not given),0%,34,-28%,-20%,-3%,3%
Cc1cccc(NC(=O)CSc2nc(-c3cccs3)cc(C(F)(F)F)c2C#N)c1C,-21%,·,-13%,-13%,·,-5%
N#Cc1cc(C(=O)c2cc(Br)ccc2O)cn(Cc2ccccc2)c1=O,-11%,?,?,21µM*,17%,-20%
O=C(Nc1cc(Cl)cc2c1-c1ccc(Cl)cc1C2O)C(Cl)Cl (stereo not given),-15%,-61*,23µM*,?,-3%,?
SMILES,HepG2 viability,IL1B secr inh,DT40 TDP1 CPT,TDP1 cell noCPT,ASM inhibitor,TGFb inhibitor
CCOC(=O)Cn1c(=N)n(CCOc2ccc(OC)cc2)c2ccccc21,-6%,?,-14%,-10%,0%,0%
COc1ccc(S(=O)(=O)NCc2ccccn2)cc1NC(=O)c1ccc(Cl)cc1,1%,-14,?,16µM*,0%,-10%
CCN(CC(=O)Nc1cccc(OC)c1)C(=O)c1cnc(Cl)c(Cl)c1,11%,-83*,-11%,?,-2%,0%
CCOC(=O)N/N=C(\C)c1ccc(C)c([N+](=O)[O-])c1,-18%,-6,-23%,?,1%,-3%
CCOc1ccc(Cc2nccc3cc(OCC)c(OCC)cc23)cc1OCC,·,·,5.8µM*,5.8µM*,·,·
Cn1c(SCc2nc3ccccc3[nH]2)nnc1-c1cccnc1,1%,10,-19%,-17%,2%,2%
COC(=O)CC1=NN(c2ccc(OC)cc2)C(=O)/C1=C\c1ccc(Cl)cc1,5%,3,?,?,-18%,-17%
COc1ccc(OC)c(C=Cc2ccc([N+](=O)[O-])cc2)c1,-17%,-16,-12%,?,·,2%
COc1cc(OC)cc(N2C(=O)CSC23C(=O)Nc2ccccc23)c1 (stereo not given),-20%,·,·,·,·,-6%
Cc1ccccc1C(=O)NC(C)c1ccc2c(c1)CCCC2 (stereo not given),-5%,25,?,?,0%,-8%
Cc1ccc(C(=O)NC(=S)Nc2ccc(NC(=O)c3cccc(Cl)c3)cc2)cc1,-40%,0,-28%,?,2%,?
Cc1ccc(S(=O)(=O)n2c(CN3CCCC(C)C3)nc3ccccc32)cc1 (stereo not given),11%,-51*,2%,-23%,5%,?
CN(Cc1ccno1)Cc1cn(C)nc1-c1ccc(Oc2ccccc2)cc1,-28%,26,?,?,2%,7%
COc1ccc(CN(C)C(=O)C(Cc2ccccc2)NC(=O)c2ccccc2)c(OC)c1 (stereo not given),-4%,-24,?,21µM*,·,2%
CC(=O)N(O)c1ccc(C=Cc2ccccc2)cc1,-36%,0,2.1µM*,0.41µM*,·,?
O=C(CCNC(=O)OCC1c2ccccc2-c2ccccc21)NOCc1ccccc1,1%,30,3.3µM*,4.1µM*,0%,16%
Cc1cccc2nc(COc3ccc4ccccc4c3Br)cn12,-44%,66,?,23µM*,-14%,0%
